Results on five compounds are retold here after PubChem BioAssay.

Inconclusive results are not listed. The source made the active and inactive calls.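 Rule for the calls, unless noted: active = inhibition above the screen-wide mean plus 3 SD, about 51%; inactive = the rest.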

Usually inhibition stands for the relative decrease from the control value, in per cent.

Test [1] can be described thus: yeast TOR pathway RPL19A-GFP modulators, primary screen, cell-based, S. cerevisiae, multiplex flow cytometry (AID 1862; in the data active = percent of DMSO control GFP below about 86%;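 note: lower values mimic rapamycin by blocking the RPL19A rise seen in DMSO cells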). To be noted: S. cerevisiae RPL19A-GFP strain, flow cytometry fluorescence, 3 h; at 10 µM; stronger effect = lower value. (In general: In flow cytometry, cells or beads pass a laser one at a time.)
Test [2] in a line: modulators of MEP2-GFP levels in yeast, primary screen, S. cerevisiae, multiplex flow cytometry (AID 1867;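 active = GFP response, as percent of the DMSO control, above the screen-wide mean plus 3 SD, about 139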;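 note: median GFP channel fluorescence of barcode-gated MEP2-GFP cells measured by flow cytometry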). The conditions noted are these: S. cerevisiae MEP2-GFP strain, 3 h, at 10 µM, stronger effect = higher value, 100% means same as DMSO wells.
Test [3] can be described thus: modulators of CIT2-GFP expression in yeast, primary screen, S. cerevisiae, GFP fusion, multiplex flow cytometry (AID 1870;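 active = percent response above a set limit, the screen-wide mean plus 3 SD, cut at about 130% in these data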;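 note: barcoded CIT2-GFP strain pooled with four other GFP strains with rapamycin as positive control; median GFP fluorescence per well over plate mean of DMSO wells so 100% = DMSO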). To be noted: 3 h, at 10 µM, stronger effect = higher value.
Test [4] can be described thus: modulators of LAP4-GFP expression in yeast, primary screen, S. cerevisiae, multiplex flow cytometry (AID 1873;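 active = GFP signal, as percent of the solvent control, above the screen mean plus 3 SD, about 149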). To be noted: 3 h, at 10 µM, stronger effect = higher value.
Test [5] in a line: modulators of AGP1-GFP expression in yeast TOR pathway, primary screen, cell-based, multiplex flow cytometry, S. cerevisiae (AID 1887;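 active = GFP signal above the screen-wide mean plus 3 SD, that is over about 124.5% of the solvent control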;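 note: AGP1-GFP fusion strain of S. cerevisiae within a five-strain barcoded multiplex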). The conditions noted are these: 3 h, at 10 µM, stronger effect = higher value.
A short description of test [6]: inhibitors of CD8+ T cell-vesicle binding, pilot screen, LFA-1/ICAM-1 modulator project, MLPCN validation set, flow cytometry (AID 2523;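 active = response below a set limit, under 55% cells CD8-positive and vesicle-bound, and CD8 cells' 90th-percentile brightness under 279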;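 for vesicle binding response: mean PE anti-B7-1 fluorescence of CD8+ cells relative to row control; 100% = QL9-loaded vesicles with DMSO vehicle in the same plate row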). To be noted: 2C mouse CD8+ T cells, at 7 µM, stronger effect = lower value; double positive events: measured here: CD8+/vesicle+ event percentage.
Test [7] concerns the target Integrin beta-1 (Homo sapiens) + Integrin alpha-4 (Homo sapiens) (UniProt P13612+P05556). Briefly: inhibition of HUTS-21 binding to VLA-4, pilot screen, VLA-4 allosteric modulator project, U937 cells, HUTS-21 mAb, flow cytometry, validation set (AID 2674;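 active = inhibition above 50%, about 3 SD of the validation set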;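 note: antibody binding induced by the VLA-4 ligand LDV present at three times its Kd; 0% = LDV ligand with antibody and no compound and 100% = antibody without LDV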). The conditions noted are these: HUTS-21 LIBS mAb binding, at 6.7 µM, stronger effect = higher value, binding induced by LDV ligand.

The nature of test [8]: superoxide lowering in aged yeast cells, pilot screen, validation compound set (AID 2706;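 active = superoxide response below 65% of plate, a cut near 3 SD across the whole screen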;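 note: yeast exposed to compound for one week at 30 degrees C before staining; 100% = mean of all compound wells on the same plate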). The conditions noted are these: S. cerevisiae aging, superoxide DHE fluorescence; at 10 µM; stronger effect = lower value.
Test [9] concerns the target Beta-adrenergic receptor kinase 1 (Homo sapiens) (UniProt P25098). Briefly: GRK2 binders displacing RNA aptamer, biochemical, validation, human GRK2, bead flow cytometry (AID 488806;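 active = aptamer binding inhibition above 30%, about 3 SD of noise from non-fluorescent compounds; inactive = inhibition at or below 30%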). The conditions noted are these: bead-bound GRK2, FAM-aptamer displacement, at 10 µM, stronger effect = higher value.
In test [10] the target is Beta-2 adrenergic receptor (Homo sapiens) (UniProt P07550). The experiment in a line: beta2AR agonists driving receptor internalization, pilot screen, cell-based, FAP fluorogen, flow cytometry, validation set (AID 504459;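 active = percent response above 42, roughly 3 SD of non-fluorescent test compounds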;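 note: agonist-driven loss of surface beta2AR via internalization measured by FAP dye flow cytometry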). The conditions noted are these: Am2.2-beta2AR cells, FAP surface receptor flow cytometry; at 10 µM; stronger effect = higher value.
Sequence of Beta-2 adrenergic receptor (Homo sapiens) (P07550 whole entry, looked up): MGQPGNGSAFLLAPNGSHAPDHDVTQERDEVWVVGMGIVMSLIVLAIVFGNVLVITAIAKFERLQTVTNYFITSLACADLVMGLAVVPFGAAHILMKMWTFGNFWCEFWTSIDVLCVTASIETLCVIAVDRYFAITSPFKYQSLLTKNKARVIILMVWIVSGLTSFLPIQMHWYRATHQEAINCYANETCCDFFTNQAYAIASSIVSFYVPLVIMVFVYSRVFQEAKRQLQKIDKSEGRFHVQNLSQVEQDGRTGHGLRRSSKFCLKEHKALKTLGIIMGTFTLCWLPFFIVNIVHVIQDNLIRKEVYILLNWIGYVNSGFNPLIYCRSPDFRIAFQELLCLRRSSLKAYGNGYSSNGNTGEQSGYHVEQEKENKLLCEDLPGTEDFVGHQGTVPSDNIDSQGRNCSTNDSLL
Test [11] concerns the target AP-2 complex subunit beta (Homo sapiens) (UniProt P63010). The experiment in a line: inhibitors of arrestin peptide binding to AP2, pilot screen, biochemical, validation set, GST-AP2 beads, flow cytometry (AID 504541;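 active = inhibition above 54%, about 3 SD of non-fluorescent compounds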;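 note: AP2 carries R879A mutation and is captured from E. coli lysate; bead-bound FITC arrestin peptide fluorescence measuring arrestin peptide binding to AP2; 0% = DMSO wells and 100% = excess unlabeled arrestin peptide control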). The conditions noted are these: FITC arrestin peptide, at 10 µM, stronger effect = higher value, AP2 beta2 appendage fragment, R879A mutant.
Test [12] can be described thus: yeast V-ATPase proton transport modulators, S. cerevisiae, pHLuorin, HTS validation (AID 504600; in the data active = response above about 15%;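 note: plate controls were DMSO for no effect and reference compound for full effect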). To be noted: S. cerevisiae pHLuorin cytosolic pH, at 10 µM, stronger effect = higher value.
Test [13] relates to anti-desmoglein-3 scFv antibody binding to human DSG3. Briefly: inhibitors of anti-DSG3 scFv binding to DSG3, pilot screen, biochemical, validation compound set, bead-based, flow cytometry (AID 588368;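 active = binding below the plate cutoff, the plate median minus 3 SD, with a reading above zero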;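 note: signal is the median channel fluorescence of bead-bound GFP antibody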). The conditions noted are these: Protein G beads, DSG3-Fc, scFv-GFP binding, at 10 µM, stronger effect = lower value.
The nature of test [14]: inhibitors of fungal efflux pumps CDR1, CDR2, MDR1, pilot screen, validation compound set, multiplex, phenotypic (AID 588506;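 active = efflux inhibition above 0.42, the validation set average plus 4 SD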;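 note: Nile Red retained in cells so higher fluorescence means more efflux inhibition; 0 = negative control wells and 1 = enniatin B 25 µM full block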). To be noted: S. cerevisiae pump-expressing triplex, Nile Red efflux flow cytometry; at 10 µM; stronger effect = higher value; the pumps come from Candida albicans.
Test [15] has as its target ATP-binding cassette sub-family B member 6 (Homo sapiens) (UniProt Q9NP58). The experiment in a line: ABCB6 transporter inhibitors, pilot screen, K562-ABCB6 cells, flow cytometry, validation set (AID 588550).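 Note: 0% = DMSO wells and 100% = benzethonium chloride 70 µM positive control.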 To be noted: K562-ABCB6 porphyrin accumulation, 1 h, at 10 µM, stronger effect = higher value.
Test [16] is described as follows: promoters of myeloid differentiation in arrested cells, primary screen, cell-based, GFP/MAC1 double positive, flow cytometry, validation set (AID 588685;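 active = differentiation response of at least 50%, scaled between solvent and reference control, from cells with both markers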;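 note: compound exposure lasts four days before antibody staining and flow analysis; 0% = DMSO wells and 100% = 5 µM fulvestrant positive control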). To be noted: ER-HoxA9 marrow cells, stronger effect = higher value, normalized: vehicle 0, fulvestrant 100.

Sequence of Beta-adrenergic receptor kinase 1 (Homo sapiens) (P25098 whole entry, looked up): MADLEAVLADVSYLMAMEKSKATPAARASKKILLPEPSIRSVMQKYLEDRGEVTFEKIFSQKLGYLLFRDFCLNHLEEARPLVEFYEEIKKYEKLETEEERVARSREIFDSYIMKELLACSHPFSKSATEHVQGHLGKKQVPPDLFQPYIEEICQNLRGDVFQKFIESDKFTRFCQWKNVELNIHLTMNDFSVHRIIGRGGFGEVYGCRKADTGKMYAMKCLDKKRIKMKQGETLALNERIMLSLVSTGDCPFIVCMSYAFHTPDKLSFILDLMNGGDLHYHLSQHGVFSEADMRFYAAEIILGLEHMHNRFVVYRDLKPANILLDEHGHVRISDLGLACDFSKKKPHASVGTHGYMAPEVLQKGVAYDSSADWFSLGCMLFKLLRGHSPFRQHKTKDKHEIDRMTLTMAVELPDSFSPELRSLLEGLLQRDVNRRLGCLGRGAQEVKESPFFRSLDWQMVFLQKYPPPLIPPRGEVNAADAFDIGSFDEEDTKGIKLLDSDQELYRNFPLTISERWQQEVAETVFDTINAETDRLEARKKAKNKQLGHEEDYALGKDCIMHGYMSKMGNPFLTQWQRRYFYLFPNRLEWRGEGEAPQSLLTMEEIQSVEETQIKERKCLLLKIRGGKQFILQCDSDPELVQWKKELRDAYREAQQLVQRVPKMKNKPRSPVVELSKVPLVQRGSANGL
Sequence of AP-2 complex subunit beta (Homo sapiens) (P63010 whole entry, looked up, the tested form may be a part, one chain of several): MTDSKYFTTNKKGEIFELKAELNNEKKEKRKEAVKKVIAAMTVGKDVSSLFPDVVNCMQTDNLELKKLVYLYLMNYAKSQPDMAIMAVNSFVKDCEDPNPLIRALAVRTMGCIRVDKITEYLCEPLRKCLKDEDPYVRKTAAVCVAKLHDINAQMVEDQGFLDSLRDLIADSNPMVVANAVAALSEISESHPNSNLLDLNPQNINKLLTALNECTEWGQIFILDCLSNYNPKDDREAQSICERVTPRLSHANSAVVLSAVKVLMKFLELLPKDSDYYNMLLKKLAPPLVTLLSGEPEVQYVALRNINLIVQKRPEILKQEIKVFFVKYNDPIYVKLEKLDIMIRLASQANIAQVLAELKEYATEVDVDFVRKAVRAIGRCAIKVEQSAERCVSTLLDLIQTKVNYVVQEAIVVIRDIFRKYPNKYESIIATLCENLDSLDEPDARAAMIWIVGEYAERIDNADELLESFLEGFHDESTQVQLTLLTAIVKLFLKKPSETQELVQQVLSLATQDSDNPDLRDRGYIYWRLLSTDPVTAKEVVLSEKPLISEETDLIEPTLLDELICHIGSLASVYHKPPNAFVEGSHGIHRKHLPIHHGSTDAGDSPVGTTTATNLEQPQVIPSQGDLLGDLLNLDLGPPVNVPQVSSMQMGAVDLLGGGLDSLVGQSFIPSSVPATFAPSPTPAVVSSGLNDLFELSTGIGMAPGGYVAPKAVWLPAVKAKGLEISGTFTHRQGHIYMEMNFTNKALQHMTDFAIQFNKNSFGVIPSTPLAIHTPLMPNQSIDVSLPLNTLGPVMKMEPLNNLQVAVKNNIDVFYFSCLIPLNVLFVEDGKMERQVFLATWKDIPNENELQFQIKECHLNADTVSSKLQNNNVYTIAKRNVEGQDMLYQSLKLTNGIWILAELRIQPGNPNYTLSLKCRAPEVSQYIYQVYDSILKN
Sequence of Integrin beta-1 (Homo sapiens) + Integrin alpha-4 (Homo sapiens) (P05556 whole entry, looked up): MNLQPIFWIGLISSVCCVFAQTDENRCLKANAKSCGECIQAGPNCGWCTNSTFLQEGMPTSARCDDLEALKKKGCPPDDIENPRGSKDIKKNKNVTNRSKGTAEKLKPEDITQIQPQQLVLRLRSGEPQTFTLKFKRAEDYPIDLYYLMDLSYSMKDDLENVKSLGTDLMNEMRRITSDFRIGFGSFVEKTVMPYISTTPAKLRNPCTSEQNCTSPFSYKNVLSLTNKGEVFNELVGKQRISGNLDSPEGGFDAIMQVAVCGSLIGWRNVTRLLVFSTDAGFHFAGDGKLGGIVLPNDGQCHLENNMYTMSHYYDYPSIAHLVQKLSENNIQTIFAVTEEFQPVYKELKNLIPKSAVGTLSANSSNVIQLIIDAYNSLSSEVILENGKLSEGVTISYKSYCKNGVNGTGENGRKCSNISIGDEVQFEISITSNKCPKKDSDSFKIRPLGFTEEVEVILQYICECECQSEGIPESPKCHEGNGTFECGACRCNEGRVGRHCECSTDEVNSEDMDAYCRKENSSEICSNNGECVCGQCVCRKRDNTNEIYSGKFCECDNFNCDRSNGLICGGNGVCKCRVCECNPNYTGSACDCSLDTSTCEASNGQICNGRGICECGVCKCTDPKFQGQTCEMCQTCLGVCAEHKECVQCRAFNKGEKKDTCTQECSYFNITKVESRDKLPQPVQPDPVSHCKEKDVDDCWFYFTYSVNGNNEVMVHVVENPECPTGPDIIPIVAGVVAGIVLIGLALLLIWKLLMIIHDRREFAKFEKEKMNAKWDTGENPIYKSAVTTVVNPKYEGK
Sequence of Integrin beta-1 (Homo sapiens) + Integrin alpha-4 (Homo sapiens) (P13612 whole entry, looked up): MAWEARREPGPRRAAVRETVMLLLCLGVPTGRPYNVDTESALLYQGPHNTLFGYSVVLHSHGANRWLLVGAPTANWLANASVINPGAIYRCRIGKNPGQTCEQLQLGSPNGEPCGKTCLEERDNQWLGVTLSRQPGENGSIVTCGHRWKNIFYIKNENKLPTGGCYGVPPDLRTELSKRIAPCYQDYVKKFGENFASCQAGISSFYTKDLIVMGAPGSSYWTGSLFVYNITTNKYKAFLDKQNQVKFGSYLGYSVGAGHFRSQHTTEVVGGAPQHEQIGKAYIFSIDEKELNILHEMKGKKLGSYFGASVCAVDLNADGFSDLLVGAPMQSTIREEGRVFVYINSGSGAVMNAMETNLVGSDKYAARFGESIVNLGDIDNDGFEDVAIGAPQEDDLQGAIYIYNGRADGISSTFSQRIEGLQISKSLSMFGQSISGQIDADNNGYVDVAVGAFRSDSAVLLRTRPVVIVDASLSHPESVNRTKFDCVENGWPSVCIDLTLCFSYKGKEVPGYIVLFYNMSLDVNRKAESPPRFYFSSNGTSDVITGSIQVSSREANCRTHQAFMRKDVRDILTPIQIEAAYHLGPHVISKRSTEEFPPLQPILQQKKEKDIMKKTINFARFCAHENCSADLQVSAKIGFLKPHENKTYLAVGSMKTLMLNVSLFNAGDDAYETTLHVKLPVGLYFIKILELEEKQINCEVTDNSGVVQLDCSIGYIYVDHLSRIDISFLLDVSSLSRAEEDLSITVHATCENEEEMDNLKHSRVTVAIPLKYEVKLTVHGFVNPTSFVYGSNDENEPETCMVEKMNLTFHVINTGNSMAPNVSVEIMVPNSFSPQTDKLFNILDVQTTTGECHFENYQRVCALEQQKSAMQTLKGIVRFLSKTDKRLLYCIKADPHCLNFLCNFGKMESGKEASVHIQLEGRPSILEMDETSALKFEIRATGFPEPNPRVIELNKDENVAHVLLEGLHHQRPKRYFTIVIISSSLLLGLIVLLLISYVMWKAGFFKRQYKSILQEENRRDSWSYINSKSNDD
Sequence of ATP-binding cassette sub-family B member 6 (Homo sapiens) (Q9NP58 whole entry, looked up): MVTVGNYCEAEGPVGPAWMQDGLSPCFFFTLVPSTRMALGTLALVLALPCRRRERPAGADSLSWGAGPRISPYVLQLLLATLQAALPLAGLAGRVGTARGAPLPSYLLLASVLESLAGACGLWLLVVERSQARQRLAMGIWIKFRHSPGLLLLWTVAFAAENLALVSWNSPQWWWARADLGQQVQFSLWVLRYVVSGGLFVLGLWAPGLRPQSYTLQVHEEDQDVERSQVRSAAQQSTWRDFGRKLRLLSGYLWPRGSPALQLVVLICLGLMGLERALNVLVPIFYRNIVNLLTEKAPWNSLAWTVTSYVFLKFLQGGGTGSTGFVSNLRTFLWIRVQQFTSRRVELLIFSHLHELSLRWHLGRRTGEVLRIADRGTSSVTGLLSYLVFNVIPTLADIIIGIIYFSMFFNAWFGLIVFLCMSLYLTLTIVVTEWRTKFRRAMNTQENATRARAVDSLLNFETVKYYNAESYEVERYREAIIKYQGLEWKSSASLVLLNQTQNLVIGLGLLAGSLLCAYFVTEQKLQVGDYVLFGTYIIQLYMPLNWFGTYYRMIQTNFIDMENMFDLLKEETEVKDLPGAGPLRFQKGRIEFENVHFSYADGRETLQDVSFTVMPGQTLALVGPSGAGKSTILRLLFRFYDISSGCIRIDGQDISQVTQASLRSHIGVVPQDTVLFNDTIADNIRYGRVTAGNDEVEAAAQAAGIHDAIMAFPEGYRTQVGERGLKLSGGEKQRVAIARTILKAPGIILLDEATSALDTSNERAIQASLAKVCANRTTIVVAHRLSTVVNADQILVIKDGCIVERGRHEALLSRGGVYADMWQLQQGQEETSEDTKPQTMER

As to `CC(C)(C)n1c(=O)[nH]c2c(c1=O)CCC2`, in [1], the percent of DMSO control GFP is 105% (inactive). Moreover, the GFP response vs DMSO in test [2] is 103% (inactive); in [4] it was 113% (inactive). The percent response of DMSO control in test [3] is 98.3% (inactive). The GFP response, % of DMSO in test [5] was 110% (inactive). In test [6], the double positive events is 61.8%. In test [6], the vesicle binding response was 205% (inactive). Besides, the inhibition in test [7] is 8.25% (inactive); in test [11], 66.2% (active); in [15] it was -3% (inactive). The superoxide response (% of plate) in test [8] is 98.5% (inactive). For the same compound, the aptamer binding inhibition in [9] is 0% (inactive). Further, the figures for the response in [10] and in [12] were -17.6% (inactive) and 7.46% (inactive), respectively. Also, in [13], the binding (% of control) was 100% (inactive). For the same compound, the efflux inhibition (fraction of control) in test [14] was 0.08 (inactive). In test [16], the differentiation response is -12.9% (inactive).

Turning to `Cc1ccc(-c2nn(-c3cccc(F)c3)cc2CN2CCN(c3ccccn3)CC2)o1`, the percent of DMSO control GFP in test [1] is 101% (inactive). Also, the GFP response vs DMSO in [2] was 107% (inactive); in test [4], 123% (inactive). Besides, the percent response of DMSO control in test [3] was 92% (inactive). In [5], the GFP response, % of DMSO was 101% (inactive). Besides, in test [6], the double positive events is 54.2%. In test [6], the vesicle binding response was 2920% (inactive). Further, the results for the inhibition in test [7], in test [11] and in test [15] were 0.94% (inactive), 5.48% (inactive) and 12% (inactive), respectively. For the same compound, the superoxide response (% of plate) in test [8] was 95.7% (inactive). Moreover, the aptamer binding inhibition in [9] is 5% (inactive). Besides, the results for the response in [10] and in [12] were 25.4% (inactive) and -6.07% (inactive), respectively. In [13], the binding (% of control) is 101% (inactive). Further, the efflux inhibition (fraction of control) in test [14] is 0.37 (inactive). For the same compound, in test [16], the differentiation response is -23.2% (inactive).

Consider `OC12CCCCC1C(c1ccc3c(c1)OCO3)N(Cc1cccc(F)c1)CC2` (stereo not given), for which, in test [1], the percent of DMSO control GFP was 103% (inactive). For the same compound, the GFP response vs DMSO was 90.9% (inactive) in test [2] and 94% (inactive) in [4]. Besides, the percent response of DMSO control in test [3] is 113% (inactive). Also, the GFP response, % of DMSO in test [5] is 101% (inactive). Moreover, the double positive events in [6] was 61.7%. The vesicle binding response in [6] was 234% (inactive). The figures for the inhibition in test [7], in [11] and in test [15] were -5.64% (inactive), 7.03% (inactive) and 0% (inactive), respectively. Moreover, the superoxide response (% of plate) in test [8] was 97.9% (inactive). In addition, in test [9], the aptamer binding inhibition is 3% (inactive). For the same compound, the response in test [10] is -6.32% (inactive); in [12], -0.75% (inactive). Also, the binding (% of control) in [13] was 104% (inactive). In addition, in test [14], the efflux inhibition (fraction of control) was -0.01 (inactive). For the same compound, the differentiation response in test [16] was -10.5% (inactive).

With `Cc1ccccc1C(=O)NNc1ncnc2c1cnn2C`, in test [1], the percent of DMSO control GFP was 104% (inactive). The GFP response vs DMSO in [2] and in test [4] was 103% (inactive) in each case. Besides, in test [3], the percent response of DMSO control is 91.2% (inactive). In test [5], the GFP response, % of DMSO was 112% (inactive). In test [6], this compound had a double positive events of 64.9%. For the same compound, the vesicle binding response in [6] was 146% (inactive). Moreover, the inhibition is 3.99% (inactive) in test [7], 15.7% (inactive) in test [11] and -17% (inactive) in [15]. In addition, the superoxide response (% of plate) in test [8] is 104% (inactive). For the same compound, in [9], the aptamer binding inhibition is -2% (inactive). For the same compound, the results for the response in [10] and in test [12] were -18.4% (inactive) and -4.35% (inactive), respectively. The binding (% of control) in test [13] was 107% (inactive). The efflux inhibition (fraction of control) in test [14] is 0.08 (inactive). In test [16], the differentiation response is 6.83% (inactive).

Take `O=C(CC1SC(=O)NC1=O)Nc1ccc(Cl)cc1` (stereo not given): in [1], the percent of DMSO control GFP was 101% (inactive). In addition, the GFP response vs DMSO in [2] is 104% (inactive); in [4], 98% (inactive). In addition, the percent response of DMSO control in test [3] is 108% (inactive). The GFP response, % of DMSO in [5] is 108% (inactive). In test [6], this compound came in with a double positive events of 65.3%. In addition, in test [6], the vesicle binding response is 193% (inactive). Moreover, the inhibition in test [7] was 6.95% (inactive); in test [11] it was 1.72% (inactive); in test [15] it was -3% (inactive). Also, the superoxide response (% of plate) in test [8] was 116% (inactive). The aptamer binding inhibition in test [9] was -1% (inactive). Moreover, the response in test [10] was 2.95% (inactive); in [12], 1.59% (inactive). In addition, in test [13], the binding (% of control) is 100% (inactive). In addition, the efflux inhibition (fraction of control) in test [14] is -0.205 (inactive). Further, the differentiation response in [16] is -16.3% (inactive).
